MITF primary: MITF inhibitors, primary screen, biochemical, AlphaScreen, human; inhibition, % at 2.6 µM; AlphaScreen MITF homodimerization, bead proximity signal; AID 1259374, 2018; 650,000 compounds, 0.91% hits; in the data active means inhibition above about 50%
Target sequence (O75030 whole entry, looked up): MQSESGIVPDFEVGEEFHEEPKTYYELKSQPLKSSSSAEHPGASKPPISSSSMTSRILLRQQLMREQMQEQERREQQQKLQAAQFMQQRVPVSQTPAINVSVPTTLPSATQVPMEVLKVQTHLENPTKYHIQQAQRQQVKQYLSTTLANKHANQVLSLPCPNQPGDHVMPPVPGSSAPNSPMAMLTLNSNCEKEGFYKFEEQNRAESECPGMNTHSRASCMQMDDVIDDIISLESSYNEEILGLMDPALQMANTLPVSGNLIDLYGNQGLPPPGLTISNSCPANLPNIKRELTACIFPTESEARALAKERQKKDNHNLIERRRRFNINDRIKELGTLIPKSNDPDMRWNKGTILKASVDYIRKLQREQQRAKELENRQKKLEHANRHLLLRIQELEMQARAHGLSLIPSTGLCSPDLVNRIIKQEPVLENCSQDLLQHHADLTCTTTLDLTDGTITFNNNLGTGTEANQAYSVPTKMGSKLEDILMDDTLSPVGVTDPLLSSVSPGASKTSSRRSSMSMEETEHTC
FBW7 activator: FBW7 E3 ligase activators, primary screen, biochemical, AlphaScreen, human. AlphaScreen FBW7–phospho-cyclin E peptide binding, activator screen. normalized activity (activation), % at 26.1 µM. 650,000 compounds, 0.13% hits; in the data active means normalized activity above about 1.9%;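 further: purified mutant Fbw7 with reduced substrate affinity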
TEAD-YAP inh: TEAD-YAP interaction inhibition, primary screen, TEAD-YAP interaction inhibitor project, luminescence, HEK-TIYL cells. TEAD-Gal4/YAP UAS-luciferase luminescence. inhibition, % at 9.12 µM. 640,000 compounds, 1.4% hits. AID 1259422, 2018; in the data active means inhibition above about 32%
GPR151 activ: activators of human GPR151, primary screen, cell-based, PathHunter beta-arrestin, luminescence | activation, % at 11.2 µM | G-protein coupled receptor 151 (Homo sapiens), Q8TDV0 | 650,000 compounds, 1% hits | PathHunter beta-arrestin GPR151 cells; in the data active means activation above about 4.9%
MITF confirm: MITF inhibitors, retest of hits, confirmation, biochemical, AlphaScreen, triplicate; 4,700 compounds, 16% hits; AlphaScreen MITF homodimerization, biotin/His-MITF beads; inhibition, % at 2.6 µM; shares compounds with MITF primary;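 active means inhibition above a cutoff derived from the DMSO control wells, cut at about 28% in these data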;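 further: inhibitors lower the bead chemiluminescence by keeping MITF from dimerizing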
AS interf DR: AlphaScreen optical interference compounds, dose response, counter-screen, biochemical, HTS; shares compounds with MITF primary; AlphaScreen optical interference counterscreen, cell-free; IC50, µM; 480 compounds, 6% hits; AID 1259373, 2018; call rule not given here
AlphaScreen intf2: AlphaScreen optical interference compounds, counter-screen for MITF inhibitor project, biochemical, triplicate; shares compounds with MITF primary; LysRS AlphaScreen counterscreen, signal interference; inhibition, % at 2.6 µM; 4,700 compounds, 7.6% hits; AID 1259376, 2018;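 active means inhibition above a cutoff derived from the DMSO control wells, cut at about 30% in these data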
Large screens that a line does not name were inactive (follow-up assays come after a bar, where shown). Shown are actives, neighbours in structure and some others; about 3.4% of the full set was active somewhere.

Nc1ccc2nc(SCC(=O)N3CCN(Cc4ccccc4)CC3)sc2c1	none
C/C(=N\Nc1nc2ccccc2[nH]1)c1ccccc1Cl	none
O=C(Nc1cccc(C(F)(F)F)c1)c1ccc2c(=O)n(Cc3cccc(Br)c3)c(=S)[nH]c2c1	none
O=C(NC1CC1)c1sccc1-c1ccccc1	none
Clc1ccc(OCCCCn2ccnc2)cc1Cl	MITF primary 54.8 | MITF confirm inactive | AlphaScreen intf2 inactive
Cn1c(SCc2cc(=O)oc3cc(O)c(O)cc23)nc2ccccc21	none
CC1CN(CCOCCOc2ccccc2-c2ccccc2)CC(C)O1 (centres undefined)	MITF primary 71.5 | MITF confirm inactive | AlphaScreen intf2 inactive
CCOc1ccccc1/C=N\NC(=O)c1ccco1	MITF primary 70 | MITF confirm inactive | AlphaScreen intf2 inactive
CC(C)C[C@@H]1NC(=O)[C@H]2CN(S(=O)(=O)c3ccc(Cl)cc3)CCN2C1=O	none
O=C(Cc1ccc2c(c1)OCCO2)NNC(=O)CN1CCCc2ccccc21	none
COc1ccc(-n2nc(C(=O)NCC(=O)N3CCCC3)c3ccccc3c2=O)c(OC)c1	none
CCOc1ccc(NC(=O)COc2c(C)cccc2C)cc1	none
O=C(CNCCN1CCOCC1)Nc1ccc(N2CCCCCC2)cc1	none
COc1ccccc1CN1CCN(S(=O)(=O)c2ccccc2)CC1	MITF primary 63 | MITF confirm inactive | AlphaScreen intf2 inactive
COc1ccccc1CNC(=O)c1ccc(C)o1	none
Cc1ccc(NC(=O)CN(C)CC(=O)Nc2ccccc2Oc2ccccc2)cc1	MITF primary 91.0 | MITF confirm inactive | AlphaScreen intf2 inactive
c1ccc(CN2CCN(C3CCCCCC3)CC2)nc1	MITF primary 66.9 | MITF confirm inactive | AlphaScreen intf2 inactive
Cn1cccc1CN1CCN(Cc2ccc(F)cc2)CC1	MITF primary 65.2 | MITF confirm inactive | AlphaScreen intf2 inactive
O=C(NCc1noc2ccccc12)Nc1ccc(F)cc1	none
COCCNCCOc1ccc(Cl)cc1C(C)(C)C	MITF primary 74 | MITF confirm inactive | AlphaScreen intf2 inactive
CC(=O)Nc1cccc(NC(=O)CSc2ccc(-c3ccccn3)nn2)c1	MITF primary 83.7 | MITF confirm 78.6 | AlphaScreen intf2 99.8
COc1ccc(N2CC(CNC(=O)Cc3ccc(F)cc3)CC2=O)cc1 (centres undefined)	MITF primary 55.0 | MITF confirm inactive | AlphaScreen intf2 inactive
CCn1c(SCC(=O)Nc2ccc(S(N)(=O)=O)cc2)nnc1-c1cccs1	none
CCOc1ccccc1CN1CCN(S(=O)(=O)c2ccc(Cl)cc2)CC1	MITF primary 61 | MITF confirm inactive | AlphaScreen intf2 inactive
NC(=O)c1ccc(-c2nc(NC3CC3)c3ncn(-c4ccsc4)c3n2)cc1	none
COc1ccc(S(=O)(=O)N2CCC(N3CCOCC3)CC2)cc1	MITF primary 54 | MITF confirm inactive | AlphaScreen intf2 inactive
O=C(c1cccc(Cl)c1)N1CCN(C2CCN(Cc3ccccc3)CC2)CC1	none
COc1cccc(C2=NC(c3ccc(Br)cc3)NC(c3cc(Br)ccc3O)C2)c1 (centres undefined)	none
CC(C(=O)N1CCCCC1)N(C)CC(=O)Nc1cccc(F)c1 (centres undefined)	MITF primary 64.1 | MITF confirm inactive | AlphaScreen intf2 inactive
COc1ccc(Cl)cc1NC(=O)CC(NCc1cccnc1)C(=O)O (centres undefined)	none
Fc1ccccc1OCCCN1CCN(Cc2ccccc2)CC1	MITF primary 64 | MITF confirm inactive | AlphaScreen intf2 inactive
Cc1ccc2[nH]c(=O)c(=O)[nH]c2c1	MITF primary 82 | MITF confirm 53 | AS interf DR inactive | AlphaScreen intf2 inactive
CCCNc1nc(-c2ccc(N3CCOCC3)nc2)nc2c1ncn2-c1ccccc1	none
CC(C)CNc1ncc(-c2ccccc2CN(C)C)n2ccnc12	none
COc1cc(/C=C2/C(=N)N3OC(C)=CC3=NC2=O)ccc1OCCOc1cccc(C)c1	none
CCOC(=O)C1=C(O)CSC1=NC(=O)c1ccc(OC)cc1	MITF primary 52 | MITF confirm inactive | AlphaScreen intf2 inactive
N#Cc1c(NC(=O)Cn2cc([N+](=O)[O-])cn2)sc2c1CCC2	none
FC(F)(F)c1ccccc1CN1CCN(Cc2ccc(Cl)cc2)CC1	none
COc1ccc(/C=N/NC(=O)COc2c(OC)cc([N+](=O)[O-])cc2[N+](=O)[O-])c(OC)c1	none
COc1ccc(CN2CCN(Cc3ccc(OC)c(OC)c3)CC2)cc1	MITF primary 74.2 | MITF confirm inactive | AlphaScreen intf2 inactive
CCOc1ccc(/C=N/Nc2ncc(Br)cn2)c(O)c1	none
CCCCN(CC)C(=O)CSc1nc2n[nH]c(C)c2c(=N)n1-c1cccc(OC)c1	none
Cc1ccc(C)c(OCC(=O)N/N=C\c2cccnc2)c1	none
O=C(c1ccncc1)N1CCN(Cc2ccccc2C(F)(F)F)CC1	MITF primary 69.5 | MITF confirm inactive | AlphaScreen intf2 inactive
COc1ccc(-n2c(=O)[nH]c(=O)c3c(N)c(C(=O)c4ccc(Cl)cc4)sc32)cc1	none
CC1CCC(NC(=O)CCC(=O)N2CCOc3ccc(Cl)cc32)CC1 (centres undefined)	none
Cc1ccc2nc(-c3ccc(NC(=O)Cc4ccccc4)cc3)sc2c1	none
Cc1cccc(CN2CCN(C(=O)c3ccc(F)cc3)CC2)c1	MITF primary 68 | MITF confirm inactive | AlphaScreen intf2 inactive
COc1ccc(NS(=O)(=O)c2ccc3c(c2)OCCO3)c(OC)c1	MITF primary 85 | MITF confirm inactive | AlphaScreen intf2 inactive
CC(=O)c1ccc(NC(=O)c2noc3c2CCc2ccccc2-3)cc1	none
CC(=O)Oc1ccc(C(C)(c2ccccc2)c2ccc(OC(C)=O)cc2)cc1	none
COc1cccc(CC(C2CCN(Cc3ccccn3)CC2)N(C)C(=O)c2ccco2)c1 (centres undefined)	none
O=C(CN1CCN(C(=O)NCc2ccc(Cl)cc2)CC1)c1cccs1	MITF primary 58.9 | MITF confirm inactive | AlphaScreen intf2 inactive
CCN(CC)CCCNCc1c(F)cccc1Cl	MITF primary 57.4 | MITF confirm inactive | AlphaScreen intf2 inactive
COc1ccc(CCN2COc3c(cc(Cl)c4cccnc34)C2)cc1OC	MITF primary 67.7, TEAD-YAP inh 39.0 | MITF confirm 94.1 | AlphaScreen intf2 100.3
O=C(COC(=O)C1=NNC(=O)CC1)NCCC1=CCCCC1	none

High-throughput results: PubChem BioAssay, The Scripps Research Institute Molecular Screening Center
